Usually viability stands for a read-out of living cells in per cent, often relative to untreated cells. As usually defined, the inhibition is the change of the read-out against control, counted positive when it falls.

Inconclusive results are not listed. The source made the active and inactive calls.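 The calls were made as follows, unless noted: active = inhibition over a set limit, the all-compound mean plus 3 SD, in both replicate runs; inconclusive = over that limit in just one replicate run; inactive = at or under that limit in both runs.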

The nature of experiment [1]: Her2 expression decrease, cell viability multiplex – SKBR3 breast tumor cells, AlphaScreen, ATP viability, primary screen (AID 461;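 active = Her2 level under about 52% in both replicate screens, with viability over 70% of control, limit read from the data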;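 as to Her2 level: lower value means less Her2 protein in the cells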;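 as to viability: percent of carrier control wells set as 100% viability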). Particulars: SKBR3 Her2 protein level, 18-24 h, measured here: SKBR3 viability, ATP luminescence, at 10 µM. (In general: Alpha assays give light when donor and acceptor beads are brought close together.)
Experiment [2] addresses Receptor tyrosine-protein kinase erbB-2 (Homo sapiens) (UniProt P04626). The description is as above. Particulars: 18-24 h, at 10 µM, stronger effect = lower value.
Experiment [3] can be described thus: reduced viability of SK-BR-3 breast cancer cells – cell-based, 24 h, human, pilot screen (AID 572;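 active = viability at or below 10% of carrier control in both of two separate runs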;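 also: compound exposure lasted between 18 and 24 h rather than exactly 24 h; 100% = carrier-treated control wells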). Particulars: SK-BR-3 viability, CellTiter-Glo luminescence, at 10 µM, stronger effect = lower value. In general terms: In ATP-based viability assays light output follows the ATP content of the culture.
The nature of experiment [4]: HUVEC growth inhibition – cell-based, human, primary screen (AID 575;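 active = viability at or below 30% in both replicate assays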;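 also: 100% = median of untreated cell wells with 0.1% DMSO on each plate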). Particulars: HUVEC proliferation, CellTiter-Glo luminescence, 72 h; at 10 µM; stronger effect = lower value.
Experiment [5] can be described thus: H69AR cell proliferation blockers – human, duplicate replicates, primary screen (AID 580;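 active = viability at or under a set limit in both replicates, limit being median viability minus 3 SD, cut at about 48% in these data, passing the limit was not always enough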;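 also: 100% = mean luminescence of untreated wells and 0% = no signal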). To be noted: H69AR lung tumor cells viability, ATP luminescence, 72 h; at 10 µM; stronger effect = lower value.
A short description of experiment [6]: MRP1 drug-resistance reversers in H69AR cells – cell-based, doxorubicin co-treatment, pilot screen (AID 601;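 active = viability loss from added drug above about 55%, and viability with drug at most 40%, in both replicates, limit read from the data, passing the limit was not always enough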). To be noted: CellTiter-Glo, 72 h, at 10 µM; for differential viability (reversal): stronger effect = higher value.
A short description of experiment [7]: yeast transport mutant growth inhibition pilot in 384-well plates, post-Golgi transport modulator project (AID 636; in the data active = inhibition above about 31%). To be noted: absorbance 615 nm, about 18 h, stronger effect = higher value.
The nature of experiment [8]: growth suppression of yeast trafficking mutant, preliminary HTS, modulators of trafficking downstream of Golgi apparatus project, 1536-format plate, OD 615 nm (AID 637; in the data active = inhibition above about 30%). Particulars: yeast transport mutant growth, absorbance 615 nm, 18 h; stronger effect = higher value.
Experiment [9] can be described thus: S. cerevisiae growth inhibition in permissive medium (OD615), pilot counter-assay for S. cerevisiae lifespan shortening project, permissive growth control (AID 705;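 active = growth inhibition above 25% in both replicates, a cutoff set 3 SD above the mean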). Particulars: OD615, 24 h, at 10 µM, stronger effect = higher value.
Experiment [10] can be described thus: S. cerevisiae growth inhibition in restrictive medium, OD615, pilot screen, restrictive growth control, yeast lifespan reduction project (AID 706;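 active = growth inhibition above a set limit, 3 SD over mean compound inhibition, in both replicates, cut at about 43% in these data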;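 also: modified DeaD lifespan yeast strain shifted to restrictive glucose medium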). To be noted: OD615, 48 h, at 10 µM, stronger effect = higher value.
A short description of experiment [11]: doxorubicin toxicity protection in MRP-1 cells – H69AR cells, CellTiter-Glo, duplicate, MRP-1 activator project, pilot screen (AID 807;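 active = viability increase at or above a cutoff of the median across tested compounds plus 3 SD, cut at about 8.5% in these data, passing the limit was not always enough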;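 also: compound pretreatment 18-22 h then 72 h combined with doxorubicin; 0% = doxorubicin alone and 100% = vehicle without doxorubicin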). To be noted: H69AR viability with doxorubicin, CellTiter-Glo luminescence; at 10 µM; stronger effect = higher value.
Experiment [12] in a line: viability of HCT116 without oncogenic beta-catenin – human colon tumor cells, pilot screen (AID 823;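 active = cell viability at or below a set limit in both duplicate runs, the limit being the all-compound median minus 4 SD, cut at about 23% in these data, passing the limit was not always enough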;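 also: 0% = wells killed by 20 µM Hyamine and 100% = untreated DMSO cell wells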). Particulars: HCT116 beta-catenin knockout viability, CellTiter-Glo, 60 h; at 10 µM; stronger effect = lower value.
Experiment [13] in a line: viability of PTEN-null HCT116 cells – cell-based, HCT116 clonal line, CellTiter-Glo, pilot screen (AID 824;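 active = viability at or below 27.92% in each of two runs, the all-compound median minus 4 SD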;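 also: 0% = 20 µM Hyamine control and 100% = vehicle cell control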). To be noted: HCT116 PTEN-deleted viability, 60 h, at 10 µM, stronger effect = lower value.
Experiment [14] is described as follows: RAM pathway blockade in budding yeast – dse1pr::URA3 reporter, 5-FOA selection, pilot screen (AID 869).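 Also: 0% = DMSO wells with no growth and 100% = 10 µM 1-NA-PP1 with full growth; RAM network block rescues cells from 5-FOA so hits raise OD615 growth.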 Particulars: S. cerevisiae dse1pr::URA3 5-FOA growth, OD615, 2 d; at 10 µM; stronger effect = higher value; strain carries analog-sensitive mutant Cbk1 kinase.
Experiment [15] is described as follows: RAM signaling pathway blockade in yeast – S. cerevisiae, Pdr1DBD-CYC8 efflux-inhibited sensitized strain, primary screen (AID 1298;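 active = RAM network inhibition above 8.4% in each of two replicates, 3 SD over the compound average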;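 also: 0% = DMSO untreated cells without growth and 100% = 10 µM 1-NA-PP1 full growth; higher means more yeast growth rescued from 5-FOA killing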). To be noted: S. cerevisiae cbk1-as DSE1-URA3 strain, 5-FOA growth OD615, 2 d; at 50 µM; stronger effect = higher value.
Where [16] appears, read: H69AR cells + 2 uM doxorubicin, measured here: viability with 2 uM doxorubicin, stronger effect = lower value.
Setting [17] is: H69AR cells, compound alone cytotoxicity.

Chain of Receptor tyrosine-protein kinase erbB-2 (Homo sapiens) (P04626 whole entry, looked up): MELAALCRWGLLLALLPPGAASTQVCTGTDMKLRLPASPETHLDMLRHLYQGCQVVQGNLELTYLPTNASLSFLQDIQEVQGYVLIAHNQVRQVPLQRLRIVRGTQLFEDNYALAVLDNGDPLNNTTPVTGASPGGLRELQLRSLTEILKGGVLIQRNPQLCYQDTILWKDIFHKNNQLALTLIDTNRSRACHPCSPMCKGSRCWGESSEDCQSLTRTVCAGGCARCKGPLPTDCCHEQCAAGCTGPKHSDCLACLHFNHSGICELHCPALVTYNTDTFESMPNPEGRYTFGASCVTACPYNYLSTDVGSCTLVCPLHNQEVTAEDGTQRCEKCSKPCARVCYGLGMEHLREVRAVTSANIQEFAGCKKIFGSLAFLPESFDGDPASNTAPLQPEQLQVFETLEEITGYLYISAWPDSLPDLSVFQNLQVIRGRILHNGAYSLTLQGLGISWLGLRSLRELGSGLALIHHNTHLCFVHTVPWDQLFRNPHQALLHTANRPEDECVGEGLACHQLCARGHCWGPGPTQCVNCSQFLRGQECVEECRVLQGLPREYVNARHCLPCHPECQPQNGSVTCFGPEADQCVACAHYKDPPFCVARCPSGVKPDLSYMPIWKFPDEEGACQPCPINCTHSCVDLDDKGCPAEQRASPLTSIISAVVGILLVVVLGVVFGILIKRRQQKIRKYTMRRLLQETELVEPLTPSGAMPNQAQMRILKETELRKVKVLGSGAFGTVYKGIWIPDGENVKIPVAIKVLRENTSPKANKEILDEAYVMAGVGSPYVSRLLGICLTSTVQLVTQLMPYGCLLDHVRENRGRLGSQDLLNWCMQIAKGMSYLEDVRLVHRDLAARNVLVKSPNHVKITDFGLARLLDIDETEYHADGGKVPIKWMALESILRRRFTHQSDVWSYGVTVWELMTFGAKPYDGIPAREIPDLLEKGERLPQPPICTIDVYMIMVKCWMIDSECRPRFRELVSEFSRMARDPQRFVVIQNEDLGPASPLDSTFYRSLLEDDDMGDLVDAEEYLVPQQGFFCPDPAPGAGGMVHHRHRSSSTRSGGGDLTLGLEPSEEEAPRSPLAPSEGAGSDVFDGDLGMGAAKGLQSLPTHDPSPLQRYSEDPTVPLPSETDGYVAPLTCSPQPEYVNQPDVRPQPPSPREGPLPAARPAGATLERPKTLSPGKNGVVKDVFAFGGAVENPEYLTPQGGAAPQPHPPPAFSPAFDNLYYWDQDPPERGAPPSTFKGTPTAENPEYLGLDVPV

For `CCOc1ccc(NC(=O)CN2C(=O)C3CCCN3C2=O)cc1` (stereo not given), the viability is 85% in experiment [1]; 85% (inactive) in experiment [3]; 94.6% (inactive) in experiment [4]; 101% (inactive) in [5]; 97.5% in experiment [6] (setting [16]); 101% in [6] (setting [17]). Besides, the values for the viability in experiment [12] and in experiment [13] were 102% (inactive) and 97.1% (inactive), respectively. Also, the Her2 level in [2] was 106% (inactive). Besides, in experiment [6] (H69AR cells + 2 uM doxorubicin), the differential viability (reversal) was 3.86% (inactive). The figures for the inhibition in experiment [7], in experiment [8] and in experiment [14] were -2.53% (inactive), 3.67% (inactive) and -0.315% (inactive), respectively. The growth inhibition was -4.76% (inactive) in [9] and -13.8% (inactive) in experiment [10]. The viability increase in [11] was -0.9% (inactive). The RAM network inhibition in [15] is 2.93% (inactive).

Take `COc1cc(C2N3CC4(C)CN2CC(C)(C3)C4)ccc1O` (stereo not given): the viability was 94% in experiment [1]; 94% (inactive) in [3]; 105% (inactive) in experiment [4]; 104% (inactive) in experiment [5]; 92.3% in experiment [6] (setting [16]); 104% in experiment [6] (setting [17]). The viability in [12] was 104% (inactive); in experiment [13], 98% (inactive). Also, the Her2 level in experiment [2] is 123% (inactive). In [6] (H69AR cells + 2 uM doxorubicin), the differential viability (reversal) was 11.5% (inactive). Also, the inhibition is -0.51% (inactive) in experiment [7], -2% (inactive) in [8] and 1.72% (inactive) in experiment [14]. Moreover, the growth inhibition in experiment [9] is -5.33% (inactive); in [10], 1.65% (inactive). Also, the viability increase in experiment [11] is 0.39% (inactive). For the same compound, in experiment [15], the RAM network inhibition was 0.39% (inactive).

In the case of `Cc1ccc2oc(=O)c3cnn(CC(=O)N4CCCc5ccccc54)c3c2c1`, the viability in experiment [1] was 100%; in experiment [3] it was 100% (inactive); in experiment [4], 89.8% (inactive); in experiment [5], 74.8% (inactive); in experiment [6] (setting [16]), 60.9%; in experiment [6] (setting [17]) it was 74.8%. The viability in experiment [12] was 91.3% (inactive); in [13], 82.3% (inactive). In addition, in [2], the Her2 level is 98.5% (inactive). In addition, the differential viability (reversal) in experiment [6] (H69AR cells + 2 uM doxorubicin) is 13.9% (inactive). Besides, the inhibition in experiment [7] is -2.67% (inactive); in experiment [8] it was -0.82% (inactive); in [14], 3.85% (inactive). Also, the growth inhibition is -12.4% (inactive) in experiment [9] and -5.59% (inactive) in experiment [10]. Also, in experiment [11], the viability increase was -3.17% (inactive). Also, the RAM network inhibition in [15] was 6.86% (inactive).

As to `COCCCN(C)C1CCN(C(=O)Nc2ccc(F)cc2)CC1`, the viability in [1] was 106%; in [3] it was 106% (inactive); in [4], 109% (inactive); in experiment [5], 89% (inactive); in experiment [6] (setting [16]) it was 94.4%; in experiment [6] (setting [17]), 89%. The values for the viability in experiment [12] and in experiment [13] were 103% (inactive) and 105% (inactive), respectively. In experiment [2], the Her2 level is 124% (inactive). Besides, the differential viability (reversal) in [6] (H69AR cells + 2 uM doxorubicin) is -5.42% (inactive). In addition, the values for the inhibition in experiment [7], in [8] and in experiment [14] were -3.47% (inactive), -1.5% (inactive) and 0.185% (inactive), respectively. For the same compound, the results for the growth inhibition in [9] and in experiment [10] were -6.78% (inactive) and 3.39% (inactive), respectively. Further, the viability increase in experiment [11] was 0.68% (inactive). The RAM network inhibition in experiment [15] is 8.93% (inactive).

Take `CCN(CC)C(=O)C1CCCN(c2ncnc3c2cnn3-c2ccc(Cl)cc2)C1` (stereo not given): the viability in [1] was 94.5%; in [3] it was 94.5% (inactive); in [4], 49.2% (inactive); in experiment [5], 86.1% (inactive); in experiment [6] (setting [16]), 83.7%; in [6] (setting [17]) it was 86.1%. The figures for the viability in experiment [12] and in experiment [13] were 66% (inactive) and 69.7% (inactive), respectively. The Her2 level in experiment [2] was 96.5% (inactive). The differential viability (reversal) in experiment [6] (H69AR cells + 2 uM doxorubicin) is 2.38% (inactive). The figures for the inhibition in experiment [7], in [8] and in experiment [14] were -4.4% (inactive), -2.17% (inactive) and 0.62% (inactive), respectively. For the same compound, the growth inhibition in [9] is -7.13% (inactive); in experiment [10] it was 5.38% (inactive). The viability increase in experiment [11] is 3.1% (inactive). In addition, the RAM network inhibition in [15] was -2.04% (inactive).

The record behind these values is PubChem BioAssay.
